From PubChem BioAssay
Compounds with a hit are over-represented: about 2.9% of the library has one in this group of screens.
N-glyco inh: N-linked glycosylation inhibition. D54 ERlucT glycosylation luciferase reporter, 24 h; percent of 100 nM tunicamycin response. reporter increase, % at 12.5 µM. hit rate 0.23% among 360,000. AID 588692;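 active means mean luciferase reporter signal, scaled so untreated is 0 and the glycosylation-blocking control 100, at or above a set limit in every replicate; inconclusive means mean reaches the limit but not every replicate does; inactive means mean below the limit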;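 further: luciferase carries N-glycosylation sites so blocking glycosylation raises the light; 0% = median of neutral control wells and 100% = median of 100 nM tunicamycin wells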
esBAF inh: SWI/SNF esBAF complex inhibition | AID 602393 | hit rate 2% among 350,000 | reporter increase, % at 12.5 µM | mouse ES cells, Bmi1-luciferase knock-in reporter, 24 h; 100% = twice the neutral-well signal; in the data active means activation above about 40%; inconclusive means no clear call, values can overlap the other calls;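 further: 0% = median of the plate's neutral control wells and 100% = double that signal; a rise in the Bmi1 reporter signal indicates esBAF inhibition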
Vif inh: blocks HIV Vif function; inhibition, % at 7.49 µM; hit rate 0.35% among 340,000; HEK293T cells, Vif self-association by quenched fluorescence, imaging, 24 h; in the data active means inhibition above about 50%, passing the limit was not always enough; inconclusive means no clear call, values can overlap the other calls; inactive means below about 31%
Wnt bcat act: activates Wnt/beta-catenin signaling in a reporter cell assay. activator, plate reader. activation, % at 9.35 µM. hit rate 1.2% among 300,000; in the data active means activation above about 30%, passing the limit was not always enough; inconclusive means no clear call, values can overlap the other calls;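 further: 0% = neutral control wells and 100% = positive control wells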
PvdQ inh: P. aeruginosa PvdQ acylase inhibition | hit rate 0.063% among 340,000 | AID 488965 | inhibition, % at 10 µM | purified PvdQ acylase, fluorescence plate reader; in the data active means inhibition above about 30%, passing the limit was not always enough; inconclusive means no clear call, values can overlap the other calls;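 further: 0% = vehicle neutral wells and 100% = reference inhibitor wells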
MITF TRPM1 HTS: activators of MITF-driven TRPM1 promoter activity in SK-MEL-5 cells | SK-MEL-5 TRPM1-promoter luciferase, 24 h; % of positive control, neutral wells = 0 | activation, % at 12.5 µM | hit rate 0.75% among 300,000 | AID 588334;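 active means mean activation of at least 80% with every replicate also reaching 80%; inconclusive means mean reaches 80% but some replicate falls short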;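 further: 0% = neutral control wells and 100% = parthenolide positive control wells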
* hit, by the source's call; ? = inconclusive; nt = no result shown.

SMILES	N-glyco inh	esBAF inh	Vif inh	Wnt bcat act	PvdQ inh	MITF TRPM1 HTS
C#CCSc1nnc(-c2ccc(C)cc2)o1	-6	?	-3	nt	4	nt
Cc1cc(/C=C(\C#N)C(=O)Nc2ccccc2F)c(C)[nH]1	-6	29	-2	19	-11	106*
CCCN(C)C[C@@H]1OCCCC[C@@H](C)Oc2ccc(NS(=O)(=O)c3ccc(F)cc3)cc2C(=O)N([C@H](C)CO)C[C@@H]1C	nt	-4	nt	nt	nt	nt
Cc1ccc(SCc2c(C#N)c3ccccc3n2C)cc1	1	6	-11	-1	-5	nt
CCOc1ccc(NC(=O)c2ccccn2)cc1	-20	nt	4	-2	37*	-61
Cc1ccc(S(=O)(=O)NCc2ccccc2)cc1C(=O)N1CC(C)CC(C)C1 (stereo not given)	1	-8	3	-1	-6	1
O=c1cc(-c2ccc(O)cc2)oc2cc(O)cc(O)c12	1	?	-2	46*	-9	94*
CCCN(C)C[C@H]1Oc2ncc(C#CCN(C)C)cc2C(=O)N([C@H](C)CO)C[C@@H]1C	nt	0	nt	nt	nt	nt
C[C@H](CO)N1C[C@H](C)[C@H](CN(C)CC2CCCCC2)Oc2c(NC(=O)C3CC3)cccc2C1=O	nt	-1	nt	nt	nt	nt
O=C(OCC(=O)N1CCc2ccccc2C1)c1cccs1	1	nt	-6	0	4	16
COc1ccc(-c2ccc(-c3noc(-c4ccco4)n3)c(OC)n2)cc1	1	48*	-3	4	-14	54
Cc1nn(-c2ccccc2)c(C)c1/C=N/O	-1	11	-4	nt	9	2
Cc1ccc(O)c(C2=Nc3ccccc3C2(C)C)c1	0	67*	nt	-1	-1	98*
CN(C)/N=C/c1ccc(Sc2ccc([N+](=O)[O-])cc2[N+](=O)[O-])o1	27*	nt	2	16	-12	-3
CCCCN1C(=O)c2cccc3cc(O)cc(c23)C1=O	3	nt	15	61*	7	nt
O=C(NCc1ccc(F)cc1)[C@@H]1[C@@H](CO)[C@@H]2Cn3c(cccc3=O)[C@@H]2N1C(=O)C1CC1	nt	2	nt	nt	nt	nt
O=C(c1cc(COc2ccc(F)cc2Cl)on1)N1CCCCCCC1	3	25	5	5	-11	30
Cc1nc(S/C(=C/c2ccc(-c3cc(Cl)ccc3C)o2)C(=O)O)n[nH]1	1	nt	52*	-1	9	-4
COc1ccc2[nH]c(=O)c(CNc3ccccc3)cc2c1	1	85*	-9	28	-5	17
Cc1ccc(-c2nc(CN(C)C3CCOCC3)c(C)o2)s1	-2	-7	-10	0	10	6
Fc1ccc(-c2cn3cc(C(F)(F)F)cc(Cl)c3n2)cc1	-11	46*	7	49*	11	39
Cc1cc(C)cc(NC(=O)COC(=O)c2cccc(S(=O)(=O)N3CCCCC3)c2)c1	4	3	0	33*	-10	-4
S=c1nc(-c2ccccc2)oc2c1CCCC2	-1	nt	4	74*	0	56
CC(C)(C)NC(=O)c1cccc(NC(=O)c2ccc3c(c2)C(=O)N(C(C)(C)C)C3=O)c1	0	-6	-31	-1	-2	7
Cc1cc(Cl)c2oc(C(=O)NCCC3CCCCO3)c(C)c2c1 (stereo not given)	4	?	5	25	3	95*
SMILES	N-glyco inh	esBAF inh	Vif inh	Wnt bcat act	PvdQ inh	MITF TRPM1 HTS
C[C@@H]1CN([C@H](C)CO)C(=O)c2cc(NC(=O)Cc3ccccc3)ccc2O[C@@H](C)CCCCO[C@@H]1CN(C)S(=O)(=O)c1cccs1	nt	-3	nt	nt	nt	nt
Cc1cc(C)c(N=Cc2c(O)c3ccccc3oc2=O)c(C)c1	0	57*	-3	0	-3	55
C[C@@H]1CCCCO[C@@H](CN(C)S(=O)(=O)c2cccs2)[C@H](C)CN([C@H](C)CO)C(=O)c2cc(NS(=O)(=O)c3ccc(F)cc3)ccc2O1	nt	2	nt	nt	nt	nt
CC(=O)N(C)C[C@H]1Oc2ncc(C#Cc3ccc(F)cc3)cc2C(=O)N([C@H](C)CO)C[C@H]1C	nt	7	nt	nt	nt	nt
Cc1noc(C)c1S(=O)(=O)N(C)C[C@@H]1Oc2ccc(N(C)C)cc2CC(=O)N([C@@H](C)CO)C[C@H]1C	nt	-5	nt	nt	nt	nt
CC(=O)c1cccc(Nc2ccc(-c3ccccc3F)nn2)c1	2	nt	-8	10	-4	72
COc1ccc2sc3ccccc3c(=O)c2c1	0	34	-4	0	7	70
CCCCn1c(SCC(=O)NC2CC2)nnc1-c1ccncc1	2	-6	11	0	-4	0
Cc1ccn2cc(C(=O)Nc3ccc4c(c3)OCCO4)nc2c1	-12	37	-7	24	-7	36
